Most compounds without a hit are left out; they make up all but 6.3% or so of the library.
PMK inhibit – S. pneumoniae PMK inhibition. purified PMK, PK/LDH-coupled NADH absorbance 340 nm. inhibition, % at 10 µM. 65,000 tested, 0.49% active. AID 539;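 active = top-ranked compounds by inhibition in the single 10 µM screen, taking a fixed number of the strongest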;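 also: 0% = full reaction with DMSO carrier and 100% = background rate without enzyme reaction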
Abs 340nm – compound absorbs light at 340 nm | compound absorbance at 340 nm, fold over control | fold change at 10 µM | 65,000 tested, under 10 active;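 active = at 10 µM dose, initial 340 nm absorbance at least 2 fold that of control wells; inactive = change under 2 fold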;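 also: initial absorbance extrapolated from kinetic A340 decline of NADH oxidation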
Spn DPM-DC inh – inhibitors of Streptococcus pneumoniae diphosphomevalonate decarboxylase | purified DPM-DC, PK/LDH coupled NADH fluorescence | calls only at 10 µM | 65,000 tested, 0.49% active | AID 556;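 active = the 320 compounds with the highest percent inhibition in the single-dose primary screen, excluding strongly autofluorescent ones, cut at about 32% in these data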;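 also: kinetic rate of NADH fluorescence loss reporting ADP formed by the decarboxylase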
Spn MK inh – S. pneumoniae mevalonate kinase inhibition; purified MK, PK/LDH-coupled NADH absorbance 340 nm; inhibition, % at 10 µM; 65,000 tested, 0.48% active; AID 555;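 active = ranked among the strongest by inhibition in the single 10 µM screen, a fixed top-ranked set picked for dose follow-up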
Fluor 339 460 – intrinsic fluorescence of library compounds, ex339/em460 – biochemical, MLSMR library, data from DPM-DC assay, artefact control, profiling panel; 65,000 tested, 5.5% active; AID 709; fluorescence fold increase at 10 µM; compound autofluorescence, ex339/em460 nm, NADH buffer; hits give high values; 1 = no-compound wells, NADH background;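 active = at 10 µM, mean starting fluorescence two-fold or more over control wells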;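 also: signal is the first read of a kinetic run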
NADH enzymes – blocks coupling enzymes of NAD/NADH assays | coupled PK/LDH NADH assays, four targets | 65,000 tested, 0.02% active | IC50, µM (doses to about 10 µM), for the others: at the top dose inhibition;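 active = single-dose screening hits from any of four coupled enzyme assays that gave an IC50 when retested across doses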;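 also: the DPM-DC format reads NADH fluorescence rather than 340 nm absorbance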
* = called active by the depositor; i = inactive; x = no result shown; + = active, no number.

SMILES	PMK inhibit	Abs 340nm	Spn DPM-DC inh	Spn MK inh	Fluor 339 460	NADH enzymes
COCCNC(=O)C(c1ccc(C)o1)N(C(=O)c1snc(C(N)=O)c1N)c1cccc(C)c1 (configuration not stated)	16	1	i	7	2.5*	15%
COc1ccccc1NS(=O)(=O)c1cccc2cccnc12	5	1.1	i	51*	1.1	26%
COCc1nnc(NS(=O)(=O)c2ccc(Br)cc2)s1	4	1	i	3	1.1	3%
O=C(Nc1ccc(Cl)c(C(F)(F)F)c1)C1CCCN(S(=O)(=O)c2cnc[nH]2)C1 (configuration not stated)	15	0.98	i	6	1.1	7%
COC(=O)c1ccc(CNC(=O)CSc2nnc(COc3ccccc3)n2C)o1	9	1	i	7	1.1	5%
COCCNC(=O)c1ccc2c(c1)NC(=O)CS2	27*	1	i	8	1	12%
Cc1ccc(-c2noc(-c3ccccc3Br)n2)cc1	2	1	i	6	1.1	3%
Cc1nn(-c2ccccc2)c2c1C1(C(=O)N(C(C)C)c3ccccc31)C(C#N)=C(N)O2 (configuration not stated)	7	1	i	8	1	5%
CCCCNC(=O)c1ccc(NC(=O)C2CCCO2)cc1 (configuration not stated)	0	1.1	i	12	1.1	4%
CN(Cc1ccccc1)Cc1c[nH]c2ccccc12	5	0.99	i	0	1	10%
CC1(C)CC(=O)c2cc(OCC(=O)NCCN3CCCc4ccccc43)ccc2O1	14	1	x	0	5*	7%
COC(=O)[C@@H](NC(=O)N1CCN(c2cccc(C(F)(F)F)c2)CC1)C(C)C	30*	0.83	i	14	0.98	15%
N#Cc1nc(-c2ccccc2F)oc1NC1CCCCC1	0	1.1	x	3	2.1*	2%
CCOC(=O)CCCc1sc(N)nc1-c1[nH]c(=O)[nH]c1C	9	1	i	8	1.2	6%
CC12C=CC3(CN(Cc4ccccc4)C(=O)C3C1C(=O)NC1CC1)O2 (configuration not stated)	28*	0.97	i	5	1	11%
C=CCn1c(-c2ccccc2)nc2nc3ccccc3nc21	21	1.2	x	0	2.1*	11%
Cc1nc2ccc(N)cc2c(=O)n1Cc1ccc(Cl)cc1	17	1.1	x	11	3.7*	14%
COc1ccc(-c2nnc3sc(COc4ccccc4)nn23)cc1	10	1	i	0	1.1	3%
CCC1(C)Cc2c(sc3[nH]c(=O)[nH]c(=O)c23)CS1 (configuration not stated)	4	1	x	3	2.3*	4%
CC(=O)C1=C(C)Nc2ncnn2C1c1ccc(Cl)cc1Cl (configuration not stated)	17	1.1	i	10	1.1	10%
CCN1CCN(Cc2c(O)ccc3c(=O)c(-c4ccc(OC)c(OC)c4)c(C)oc23)CC1	6	1.1	x	4	3.9*	5%
CC(C)n1nnnc1SCC(=O)Nc1ccccc1N1CCOCC1	+	1	i	2	1	5%
COc1ccc2cc3cc(C(=O)Nc4ccccc4N4CCN(C)CC4)oc3nc2c1	14	1.1	i	3	1.1	6%
Cc1cc(N2CCC(N(C)C3CCCC3)CC2)nc2cc(O)ccc12	7	1.2	x	5	2.2*	6%
CN1CCN(CCCNC(=O)C2CCN(c3nnc(-n4cccc4)s3)CC2)CC1	9	0.98	i	10	0.99	6%
SMILES	PMK inhibit	Abs 340nm	Spn DPM-DC inh	Spn MK inh	Fluor 339 460	NADH enzymes
COc1ccc(-c2ccc(-c3noc(-c4ccccc4)n3)c(OC)n2)cc1	16	1	x	10	3*	5%
Nc1c(C(=O)NCCN2CCOCC2)c2nc3ccccc3nc2n1CCc1ccccc1F	2	1	x	18	3.9*	10%
COc1ccccc1-c1cc(C(=O)Nc2cccnc2)no1	8	1	i	1	1.1	3%
C/C(O)=c1/ccc2cccc3nc(C)nc1c23	14	1.1	i	0	3*	13%
C1CCC(OCCN2CCN(CCOC3CCCCC3)CC2)CC1	3	1.1	i	5	1.1	4%
Cc1c(C)c2ccc(OCc3ccc(C(=O)O)o3)c(C)c2oc1=O	7	1	x	1	3.9*	4%
CCCNC(=O)c1c(N)n(-c2cc(OC)cc(OC)c2)c2nc3ccccc3nc12	17	1	x	2	2.5*	4%
CCCCCCn1cnc2c(c1=O)c1nc3ccccc3nc1n2Cc1cccs1	5	1.1	i	3	2.3*	6%
CCn1c(=O)c(C)nn2c3ccccc3nc12	7	1	i	10	1.1	6%
Cc1ccccc1NC(=O)CN(C)S(=O)(=O)c1cccc2cccnc12	13	1	i	6	1.1	6%
COc1ccc(CN2CCN(c3ncccn3)CC2)c(OC)c1	16	1.1	i	49*	1.1	22%
COC(=O)Nc1nnc(CCc2ccccc2)s1	10	0.99	i	6	1	4%
CC(C)c1ccc2oc(-c3ccc(N)cc3)nc2c1	4	1.2	x	14	2.1*	9%
COc1ccc2cc(C#N)c(SCC(=O)N3CCCC3)nc2c1	1	1	i	0	1.8	6%
Nc1ccc(-c2nc3c(Cl)c(N)ccc3[nH]2)cc1	16	1.2	x	0	3.6*	8%
O=C(CSc1ccc2nnc(-c3ccc(F)cc3)n2n1)N1CCCCC1	9	1	i	0	1.8	3%
CC1CCN(S(=O)(=O)c2ccc3[nH]cc(C(=O)NCCN4CCOCC4)c(=O)c3c2)CC1	12	1	x	0	1.8	2%
Cc1cc(=O)oc2cc(OCCSCCN3CCOCC3)ccc12	0	1.1	i	7	1.4	3%
CN1CCN(C(=O)c2cc3c(ccc4ccccc43)oc2=O)CC1	3	1	x	15	3.9*	9%
O=C(O)c1ccc(CNc2ccccc2C(=O)O)cc1	4	1.1	i	1	2.6*	9%
CC1(C)NC(=O)N(CC(O)Cn2nnc3ccccc32)C1=O (configuration not stated)	13	1	i	0	1.1	4%
Cc1nc(N)c(C#N)c(-c2ccccc2)c1C	0	1.1	i	7	1.3	3%
CCOc1ccc2nc(C)cc(C(=O)O)c2c1	5	0.99	x	8	3.8*	7%
